Several values for one entry are separate records, joined by “and”; a condition that tells them apart may be missing. Identical values can stand only once. Results filed as inconclusive are left out. Activity calls are given as the source filed them. Unless noted, calls follow the shape of the dose curve; as a rule, active = well fitted curve in the direction sought with a large enough effect in the repeat runs; inconclusive = weak or mixed curves; inactive = flat fitted curve, though single readings scatter.
Assays:
[1] = qHTS assay to test for compound auto fluorescence at 535 nm (green) in HEK293 cells (AID 720680)
[2] = qHTS assay to test for compound auto fluorescence at 460 nm (blue) in HEK293 cell free culture (AID 720681)
In short: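 Blue fluorescence (Ex 405/Em 460 nm, triamterene-equivalent) was read immediately after pin transfer of compound or DMSO into medium (DMEM, 10% FBS) without cells.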

[3] = qHTS assay to test for compound auto fluorescence at 535 nm (green) in HEK293 cell free culture (AID 720682)
In short: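 No cells present: wells hold DMEM supplemented with 10% FBS, into which compound or vehicle is pinned. Green emission is then recorded (485 nm excitation, 535 nm emission) and scaled to fluorescein.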

[4] = qHTS assay to test for compound auto fluorescence at 590 nm (red) in HEK293 cell free culture (AID 720683)
In short: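 Red-channel autofluorescence of compounds in culture medium (DMEM, 10% FBS), no cells, measured at 540/590 nm. Rose Bengal sodium is the reference fluorophore for equivalence.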

[5] = qHTS assay to test for compound auto fluorescence at 590 nm (red) in HepG2 cell free culture (AID 720684)
In short: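 No cells present: MEM + 10% FBS only. Compound pinned in, red label read (540/590 nm). Activity = fluorescence equivalent to Rose Bengal sodium.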

[6] = qHTS assay to test for compound auto fluorescence at 460 nm (blue) in HepG2 cell free culture (AID 720685)
In short: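 Cell-free plates of MEM plus 10% FBS received 23 nL compound or DMSO vehicle; blue-channel (405/460 nm) intensity scored against triamterene as reference fluorophore.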

[7] = qHTS assay to test for compound auto fluorescence at 535 nm (green) in HepG2 cell free culture (AID 720686)
[8] = qHTS assay to test for compound auto fluorescence at 460 nm (blue) in HepG2 cells (AID 720687)
In short: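 Blue-channel autofluorescence (Ex/Em 405/460 nm, triamterene-equivalent) was measured after 1 hr compound exposure at 37 C, 5% CO2. Cells were HepG2, plated overnight at 37 C in MEM plus 10% FBS.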

[9] = molecular target: Glucocorticoid receptor (Homo sapiens) (UniProt P04150); experiment: qHTS assay to identify small molecule agonists of the glucocorticoid receptor (GR) signaling pathway (AID 720691; active = well fitted activation curve with a large enough effect in the signal ratio in the repeat runs, not every such curve was filed as active; the % refers to the signal ratio); settings: GR-bla HeLa, beta-lactamase reporter ratio, 18 h; activation: at 62.4 µM (top of the series)
Sequence of Glucocorticoid receptor (Homo sapiens) (P04150 whole entry, looked up): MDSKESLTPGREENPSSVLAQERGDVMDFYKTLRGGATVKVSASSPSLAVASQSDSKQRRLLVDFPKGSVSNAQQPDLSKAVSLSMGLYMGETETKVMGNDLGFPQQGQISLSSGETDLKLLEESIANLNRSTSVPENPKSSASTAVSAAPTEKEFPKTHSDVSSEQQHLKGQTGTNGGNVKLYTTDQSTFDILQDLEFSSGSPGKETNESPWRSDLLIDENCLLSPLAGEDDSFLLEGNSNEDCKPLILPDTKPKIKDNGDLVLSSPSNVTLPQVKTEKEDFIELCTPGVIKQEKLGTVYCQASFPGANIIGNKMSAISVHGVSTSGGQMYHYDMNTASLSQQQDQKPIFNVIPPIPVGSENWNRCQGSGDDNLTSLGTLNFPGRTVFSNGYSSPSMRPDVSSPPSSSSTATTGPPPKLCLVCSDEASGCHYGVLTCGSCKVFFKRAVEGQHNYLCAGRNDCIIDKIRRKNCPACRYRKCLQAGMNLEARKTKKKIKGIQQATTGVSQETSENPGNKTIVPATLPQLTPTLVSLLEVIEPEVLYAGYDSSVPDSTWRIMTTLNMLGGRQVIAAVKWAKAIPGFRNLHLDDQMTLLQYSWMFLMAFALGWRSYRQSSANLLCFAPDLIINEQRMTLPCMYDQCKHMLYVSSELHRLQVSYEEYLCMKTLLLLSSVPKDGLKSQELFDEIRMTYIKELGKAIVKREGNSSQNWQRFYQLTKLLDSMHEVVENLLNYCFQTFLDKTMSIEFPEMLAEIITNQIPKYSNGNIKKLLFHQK
In short: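 Measures GR pathway activation through a GRE-beta-lactamase reporter stably integrated in HeLa cells, with 18 h compound treatment at 37 C and fluorescence detection using a FRET substrate.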

[10] = molecular target: Glucocorticoid receptor (Homo sapiens) (UniProt P04150); experiment: qHTS assay to identify small molecule antagonists of the glucocorticoid receptor (GR) signaling pathway (AID 720692; active = well fitted inhibition curve with a large enough effect in the signal ratio in the repeat runs, not every such curve was filed as active; the % refers to the signal ratio; also: potency is read from the fitted curve at half-maximal effect)
In short: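 Tox21 10K library screened in concentration-response for blockade of dexamethasone (5 nM final)-induced GRE-bla reporter activity in HeLa cells; 18 h treatment, fluorescence read.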

Measured: Potency

CC(C)OC(=O)c1cc2c(OCC(O)CNC(C)(C)C)cccc2[nH]1 (centres undefined)
inactive: all assays above

Cc1[nH]cnc1C[C@H]1CCc2c(C)c3ccccc3n2C1=O
inactive: all assays above

O=C(OC[C@H]1O[C@@H](OC(=O)c2cc(O)c(O)c(OC(=O)c3cc(O)c(O)c(O)c3)c2)[C@H](OC(=O)c2cc(O)c(O)c(OC(=O)c3cc(O)c(O)c(O)c3)c2)[C@@H](OC(=O)c2cc(O)c(O)c(OC(=O)c3cc(O)c(O)c(O)c3)c2)[C@@H]1OC(=O)c1cc(O)c(O)c(OC(=O)c2cc(O)c(O)c(O)c2)c1)c1cc(O)c(O)c(OC(=O)c2cc(O)c(O)c(O)c2)c1
not listed: [9]
inactive: all other assays above

C[C@H]1[C@H]2CC[C@H]3[C@@H]4CC=C5C[C@@H](N(C)C)CC[C@]5(C)[C@H]4CC[C@]23CN1C
inactive: all assays above

N/C(=N\N=C\c1ccc(Cl)cc1)N/N=C/c1ccc(Cl)cc1
inactive: all assays above

O=c1c(-c2ccccc2)c1-c1ccccc1
active: [10] 23.9 µM
not listed: [9]
inactive: all other assays above

CCN(C(=O)c1cc(C)cc(OC[C@H](C)Nc2ccncc2)c1)C(C)C
not listed: [9]
inactive: all other assays above

S=c1[nH]c2ccccc2s1
inactive: all assays above

CCN(C(=O)N(CC)c1ccccc1)c1ccccc1
inactive: all assays above

O=c1cc(-c2ccc(O)cc2)oc2cc(O)cc(O)c12
active: [10] 27.9 µM and 27.5 µM
inactive: all other assays above

CCCC(C)c1ccccc1O (centres undefined)
inactive: all assays above

CCCC/C=C/CCCCO
inactive: all assays above

CC1=NC(C)OC1C (centres undefined)
active: [10] 34.7 µM
inactive: all other assays above

CC(C)(C)c1ccc(C(=O)O)cc1
inactive: all assays above

CCCCC(CC)COP(=O)(O)OCC(CC)CCCC (centres undefined)
active: [10] 49.1 µM
not listed: [9]
inactive: all other assays above

CCC(N)(CO)CO
inactive: all assays above

Oc1cc2ccccc2c2ccccc12
active: [10] 19.5 µM
not listed: [9]
inactive: all other assays above

O=C(c1ccc(O)cc1O)c1ccc(O)cc1O
active: [10] 24.6 µM
inactive: all other assays above

CN(C)[C@@H]1C(=O)C(C(N)=O)=C(O)[C@@]2(O)C(=O)C3=C(O)c4c(O)ccc(Cl)c4[C@@H](O)[C@H]3C[C@@H]12
inactive: all assays above

O=C(NOCC1CC1)c1ccc(F)c(F)c1Nc1ccc(I)cc1Cl
active: [10] 10.7 µM
not listed: [9]
inactive: all other assays above

— PubChem BioAssay (Tox21)
